SMN2 splice enh – increases expression of the SMN2 splice variant; HEK293 SMN2-luciferase splicing reporter, luminescence, 30-36 h; AID 1458; Potency, µM (series often up to 46.1 µM), for the others: at the highest dose activity change, positive = activation, actives largely listed as activators; 210,000 compounds, 2.8% hits; further: % of control where 0% means no effect; nearly all actives have a fitted effect of over 55% in size
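qHTS luciferase splicing reporter: luminescence rises when SMN2 exon 7 is included in transfected HEK293 cells. Compound exposure lasted 30-36 h at 37C, with 4.5 mM final sodium butyrate as control, followed by a ONE-Glo read.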
ELG1 genotoxic – genotoxicity induction in ELG1-luciferase HEK293T cells; 330,000 compounds, 1.3% hits; HEK293T ELG1-luciferase reporter, luminescence, 16 h; AID 504466; Potency, µM (highest dose often 46 µM), inactives show top-dose activity change, positive = activation, actives largely listed as activators; further: % of control where 0% means no effect; nearly all actives have a fitted effect of over 60% in size
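ELG1-luciferase HEK293T cells, 2,000/well; compound pinned in; 16 hr, 37 °C, 5% CO2; ONE-Glo, 30 min RT; luminescence on CCD imager.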
Rab9 prom act – activates the Rab9 promoter; Huh7 Rab9 promoter-luciferase reporter, luminescence, 24 h; Potency, µM (highest dose often 9.22 µM), without a hit: at the top dose activation, negative = inhibition, hits mostly activators; 320,000 compounds, 2.8% hits; further: % of control where 0% means no effect; nearly all actives have a fitted effect of over 60% in size
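Luciferase signal after 10 min detection reagent at ambient indicates Rab9 promoter upregulation; stably transfected Huh7 cells were treated 24 h with compound in DMSO at 37 °C, 5% CO2.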
NPC1 prom act – activates the NPC1 promoter; 320,000 compounds, 2.4% hits; Potency, µM (highest dose often 9.22 µM), without a hit: at the highest dose activation, most hits filed as activators; AID 485313; Huh7 NPC1 promoter luciferase reporter, 24 h; further: % of control where 0% means no effect; nearly all actives have a fitted effect of over 60% in size
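NPC1 promoter–luciferase Huh7 cells; 24 h compound; luminescence.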
FLuc counter – inhibits or activates purified firefly luciferase, miR-21 counter-screen. Potency, µM (highest dose often 57.5 µM), for inactives: at the top dose activity change, negative = inhibition, most hits filed as inhibitors. 360,000 compounds, 6.9% hits. purified FLuc, Km substrates, luminescence inhibition. AID 588342;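 further: plate controls were vehicle for no effect and reference inhibitor for full effect; nearly all actives have a fitted effect of over 55% in size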
Target sequence (P08659 whole entry, looked up): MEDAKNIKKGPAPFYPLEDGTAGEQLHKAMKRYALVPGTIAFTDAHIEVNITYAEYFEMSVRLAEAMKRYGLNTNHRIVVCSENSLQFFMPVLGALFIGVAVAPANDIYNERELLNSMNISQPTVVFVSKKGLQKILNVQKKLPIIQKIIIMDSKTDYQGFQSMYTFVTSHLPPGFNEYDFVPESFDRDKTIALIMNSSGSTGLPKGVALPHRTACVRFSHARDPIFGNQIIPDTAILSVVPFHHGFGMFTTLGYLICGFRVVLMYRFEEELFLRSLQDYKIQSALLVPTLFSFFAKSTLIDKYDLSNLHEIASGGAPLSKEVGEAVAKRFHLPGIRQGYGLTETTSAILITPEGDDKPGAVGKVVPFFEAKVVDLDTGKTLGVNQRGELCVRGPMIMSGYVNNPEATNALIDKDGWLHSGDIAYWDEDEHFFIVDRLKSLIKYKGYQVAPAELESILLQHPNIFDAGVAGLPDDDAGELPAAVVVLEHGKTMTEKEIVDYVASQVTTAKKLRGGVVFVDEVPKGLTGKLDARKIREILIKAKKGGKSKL
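Biochemical qHTS of compounds, final roughly 60 µM downward over six points, against 10 nM purified firefly luciferase using Km concentrations of substrates (10 uM D-luciferin, 10 uM ATP) in Tris acetate pH 7.5 buffer; luminescence output.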
Active calls of the source: *; ? = inconclusive; / = no result given. A selection: hits, their analogues and other compounds. The true share with any hit is near 7.5%. The call rests on the fitted dose curve; in most records, active means well fitted curve in the direction sought with a large enough effect; inconclusive means small, poorly fitted or top-dose-only effect, or another doubt; inactive means no such curve, though single readings can be large; an effect the other way counts as inactive or inconclusive. Potency means the concentration at half of the fitted maximal effect.

SMILES	SMN2 splice enh	ELG1 genotoxic	Rab9 prom act	NPC1 prom act	FLuc counter
CC(C)CC(NC(=O)C1CCC(C)CC1)C(=O)Nc1ccc2c(c1)OCCO2 (centres undefined)	7%	?	27%	22%	17µM*
Cc1ccc(Oc2ncnc(N)c2[N+](=O)[O-])cc1C	-4%	-13%	-9%	-3%	1%
Cc1nnc(NCc2ccccc2)c2c1nnn2Cc1ccccc1Cl	7%	/	/	/	-1%
c1ccc(-c2csc(Nc3nc(N4CCOCC4)nc(N4CCOCC4)n3)n2)cc1	-14%	1%	-9%	-5%	3%
CCCCN(C)C(=O)CCC(=O)Nc1ccc2nc(N3CCOCC3)cc(C)c2c1	20µM*	6%	?	?	?
Cc1cccc(C(=O)Nc2sc3c(c2C#N)CCCCC3)c1	2µM*	?	1.3µM*	0.5µM*	0.95µM*
CCN(c1ccc(NC(=O)c2ccc(N3CCCC3=O)cc2)cc1)C(C)C	/	6.5µM*	-24%	-16%	?
Cn1c(COc2ccccc2)nnc1SCC(=O)Nc1ccc(N2CCOCC2)cc1	/	13%	2%	10%	?
CCOc1ccc(C2NC(=O)C(C#N)=C(S)N2c2ccc(C)cc2)cc1OC (centres undefined)	-13%	12%	-1%	-2%	17µM*
CCCCNC(=O)CCC(=O)Nc1ccc2nc(N3CCOCC3)cc(C)c2c1	21%	12%	?	?	15µM*
O=C(Nc1ccc(SC(F)F)cc1)c1ccc(F)cc1	11µM*	?	1.3µM*	2.2µM*	8.5µM*
COCCC(=O)N1CCC(Oc2ccc(C(=O)NCCn3cccn3)cc2)CC1	/	-1%	16%	3%	1%
COc1ccc(OCc2cc(C(=O)NCCCc3ccccc3)no2)c(Cl)c1	/	-9%	5%	-20%	?
COc1cc2c(cc1OC)-c1cc(Nc3cccc(C)c3)nc(=O)n1CC2	/	?	0%	-1%	?
Cc1ccc(Nc2c(-c3ccc(C)o3)nc3cnccn23)cc1	10%	?	4%	-6%	-17%
Cc1cc(N/N=C/c2ccc(F)cc2)nc(NCc2ccccc2)n1	/	1%	1%	15%	11µM*
CC(=O)C(/C=N/c1cc(-c2ccc(C)cc2)nn1-c1ccccc1)=C(\C)O	?	?	4µM*	4µM*	?
CNC(=O)COc1ccccc1C(=O)Nc1ccc2c(c1)oc1ccccc12	-12%	1%	-38%	-18%	3.8µM*
O=C(Nc1ccccc1-c1nc2ccccc2s1)c1cccnc1	2%	-2%	-8%	-3%	4%
CCC1CSC(=Nc2ccc(C)cc2)N1C(=O)CN1C(=O)NC2(CCCC2)C1=O (centres undefined)	/	2.6µM*	0.79µM*	0.56µM*	17µM*
Cc1ccc2nc(-c3ccc(NC(=O)COc4ccc(Br)cc4Br)cc3)sc2c1	2.8µM*	/	/	/	2.1µM*
COc1ccccc1N1CCN(C2=Nc3cccc4cccc2c34)CC1	/	5%	?	?	3.4µM*
CC(=O)c1sc(NC(=O)C2COc3ccccc3O2)nc1C (centres undefined)	3.2µM*	?	0.35µM*	0.45µM*	1.9µM*
Clc1nnc(N/N=C/c2ccccc2)c2ccccc12	18µM*	7.1µM*	?	21%	2.7µM*
O=C(Oc1ccccc1-c1csnn1)c1cccs1	0%	-1%	1%	-1%	0%
SMILES	SMN2 splice enh	ELG1 genotoxic	Rab9 prom act	NPC1 prom act	FLuc counter
C/C(=N\NC(=O)Cc1ccc(Cl)cc1)c1ccccc1O	/	-1%	-7%	-3%	-9%
O=C(NNC1=C(C(=O)C(F)(F)F)CCC1)c1ccccc1O	-24%	-24%	26%	13%	27µM*
CCN(c1ccc(NC(=O)CN2C(=O)NC3(CCOc4ccccc43)C2=O)cc1)C(C)C (centres undefined)	-9%	1%	-2%	-3%	17µM*
COc1cc(CC(=O)OCC(=O)N2CC(=O)Nc3ccccc32)cc(OC)c1OC	12%	-1%	-31%	-2%	3%
CCc1cc(/C(Cc2ccc3ccccc3n2)=N\O)c(O)cc1O	-14%	1%	1%	-3%	2%
NC(=O)c1ccccc1N/C=C/C(=O)c1ccc(Cl)cc1	8.9µM*	?	0.4µM*	0.4µM*	0.24µM*
CN(C)c1ccc(CNC(=O)C2CCN(S(=O)(=O)c3cn(C)cn3)CC2)cc1	/	/	/	/	-1%
CC(C)(C)C(=O)NC(=S)Nc1cccc(C(=O)O)c1	/	?	0.79µM*	2.8µM*	19µM*
COc1ccc(OCCOCCOc2ccc(C)cc2[N+](=O)[O-])cc1	2%	0%	-6%	0%	?
COc1cccc(N/C=C/C(=O)c2ccc(Cl)cc2)c1	4.5µM*	1.2µM*	0.5µM*	0.5µM*	0.54µM*
CCSc1nnc(NC(=O)c2ccccn2)s1	4µM*	16µM*	?	0.89µM*	8.5µM*
CCn1c(SCC(N)=O)nnc1-c1cc2c(C)nn(-c3ccccc3)c2s1	-7%	1%	0%	6%	15µM*
Cc1ccc(-n2[nH]c(C)c(/C=N/NC(=O)c3ccc(O)cc3O)c2=O)cc1	/	?	4%	23%	0.43µM*
COC(=O)C1(C(=O)OC)CC2=CCC3C(=O)N(c4ccccc4)C(=O)C3C2Cc2ccccc2[C@@H]1C[N+](=O)[O-] (some centres undefined)	3%	/	/	/	/
CCc1ccc(NC(=O)Cc2ccc(OC)cc2)cc1	?	13%	3%	18%	?
